Pf Dd2 inh: qHTS Primary assay for Inhibitors of Plasmodium falciparum Dd2 growth in vitro; 4.3% of 120,000 active; AID 1347417, 2020; Potency, µM (doses to about 28.9 µM), for inactives: at the top dose activity, negative = inhibition, hits mostly inhibitors; P. falciparum Dd2 growth, SYBR Green, 72 h; active means well fitted inhibition curve with a large enough effect;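 further: plate controls were DMSO vehicle for no effect and reference drug for full effect; nearly all actives have a fitted effect of over 65% in size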
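Readout: SYBR Green fluorescence, 485 nm excitation, 535 nm emission, after ~16 h lysis at 37C. Before that, Dd2-infected red cells (2.5% hematocrit) grew 72 h with compound, 29 uM top final concentration.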
* = called active by the depositor; [ ] = remark or other dose. Only a selection was taken, and hits are over-represented in it overall. Potency means the concentration at half of the fitted maximal effect.

Results for COc1ccc(-c2noc(-c3nnn4c3COC(c3ccc(C)cc3C)C4)n2)cc1F (centres undefined) ?
Pf Dd2 inh: inactive

What do the screens show for `O=C(c1ccc(F)cc1)N1CCC2(CNc3ccccc3[S+](=O)([O-])N2)C1` (centres undefined)?
Pf Dd2 inh: -5%

Results for CC(C)Oc1cccc2c1c(NC(=O)C1CCCO1)nn2Cc1ccccc1 (centres undefined) ?
Pf Dd2 inh: inactive

How did Cc1c(/C=C(\C#N)C(=O)Nc2cccc(Cl)c2)c2ccccc2n1Cc1ccccc1Cl do in these assays?
Pf Dd2 inh: 3.2µM*

What do the screens show for `COc1cc(NC(=O)c2cnc(-c3ccc(C)cc3)nc2-c2ccncc2)cc(OC)c1`?
Pf Dd2 inh: -14%

How did Cc1ccn2c(Nc3c(C)cccc3C)c(-c3ccc(Cl)s3)nc2c1 do in these assays?
Pf Dd2 inh: 7.9µM*

How did COC(=O)[C@H](CC1CCCCC1)NC(=O)[C@H]1CN(C(=O)c2cccc(F)c2)CCN1C(C)=O do in these assays?
Pf Dd2 inh: -16%

How did CCOCCCN1C(=O)c2[nH]nc(-c3ccccc3O)c2C1c1ccc(CC)cc1 (centres undefined) do in these assays?
Pf Dd2 inh: 11µM*

Results for Cc1cc(OCC(=O)NCC2(N3CCOCC3)CCCCC2)ccc1Cl ?
Pf Dd2 inh: inactive

What do the screens show for `CC(C)CNC(=O)C1CC(=O)N(c2n[nH]c3cc(Br)ccc23)C1` (centres undefined)?
Pf Dd2 inh: -20%

What do the screens show for `COc1ccc(C(=O)N2CCC(Cc3nc(-c4ccc(F)cc4)no3)CC2)c(C)c1`?
Pf Dd2 inh: inactive

Results for COC[C@@H]1[C@H](C(=O)Nc2cc(OC)ccc2OC)CCC(=O)N1C ?
Pf Dd2 inh: inactive

What do the screens show for `Cc1cn2nc(C(=O)NCCc3cccs3)cc2c(N2CCCC2)n1`?
Pf Dd2 inh: 7.1µM*

What do the screens show for `Cc1ccn2c(Nc3ccc(F)cc3)c(-c3ccc(C)o3)nc2c1`?
Pf Dd2 inh: 10µM*

Results for CCCCN1CC(c2nc3ccccc3n2CCCCOc2ccccc2C)CC1=O (centres undefined) ?
Pf Dd2 inh: 10µM*

How did COC(=O)N1CCCC(c2nn(-c3cccc(Cl)c3)c(=O)[nH]2)C1 (centres undefined) do in these assays?
Pf Dd2 inh: -2%

What do the screens show for `CC(C)n1cccc1C(=O)N1CC[C@H](N2CCN(C)CC2)[C@H](CCC(=O)O)C1`?
Pf Dd2 inh: 9%

Results for COCCN1C(=O)c2ccccc2C(C(=O)NC(C)C)C12CCCCC2 (centres undefined) ?
Pf Dd2 inh: -7%

How did N#Cc1ccc(C(=O)N2CCCCCNC(=O)[C@@H]3CCCC[C@@H]32)cc1 do in these assays?
Pf Dd2 inh: 14%

Results for O=C(c1ccccc1F)N1CCCN(c2cc(-c3ccccc3)[nH]n2)CC1 ?
Pf Dd2 inh: inactive

Results for COCc1nnc2n1CCC(NC(=O)COc1ccc(Cl)cc1)CC2 (centres undefined) ?
Pf Dd2 inh: 9%

How did COc1ccccc1CC(=O)N1CCCc2ncc(C(=O)NCc3cccc(Cl)c3)cc21 do in these assays?
Pf Dd2 inh: inactive

What do the screens show for `O=C(CN1CCOC(c2ccc(F)cc2)C1)NCc1ccccn1` (centres undefined)?
Pf Dd2 inh: -1%

How did COc1ccccc1OCC(=O)NCC1CCCN(Cc2ccc(C)c(C)c2)C1 (centres undefined) do in these assays?
Pf Dd2 inh: -7%

How did Cc1ccccc1S(=O)(=O)N1CCn2c(n[nH]c2=O)C1 do in these assays?
Pf Dd2 inh: -10%

Results for COc1ccc([C@@H](NC(=O)c2scc3c2CCCC3)C2CC(O)C2)cn1 (some centres undefined) ?
Pf Dd2 inh: -18%

What do the screens show for `Cn1c(Cn2cccn2)nnc1C1CCCN(C(=O)Cc2cccnc2)C1` (centres undefined)?
Pf Dd2 inh: -11%

What do the screens show for `Cc1ccc(CNC(=O)CCCCn2c(=O)c3ccccc3n(Cc3ccc(C)cc3)c2=O)cc1`?
Pf Dd2 inh: inactive

What do the screens show for `COc1ccc(C(=O)NC2CCN(c3cc(-c4ccc(Cl)cc4)[nH]n3)C2)cc1F` (centres undefined)?
Pf Dd2 inh: inactive

What do the screens show for `CC(C)CN1C(=O)c2cccn2CC1C(=O)NCc1ccc(Cl)cc1` (centres undefined)?
Pf Dd2 inh: 32%

Results for C=CCNC(=O)[C@@H]1Cc2cn(Cc3cc(C)on3)c3cccc(c23)[C@H](CC(C)C)N1 ?
Pf Dd2 inh: -24%[44.1 µM]

What do the screens show for `CCCn1c(C)cnc1C1CCN(C(=O)C2CC2)C1` (centres undefined)?
Pf Dd2 inh: 0%

How did O=C(O)c1ccc(CN2CCC(N3CCCC(C(=O)N4CCCC4)C3)CC2)cc1 (centres undefined) do in these assays?
Pf Dd2 inh: 6%

Results for COc1ccc(C(=O)NC2CCN(c3ccc(=O)n(C)n3)CC2)cn1 ?
Pf Dd2 inh: -20%

What do the screens show for `Cc1cnc(C(=O)NC2C[C@H]3CC[C@@H](C2)N3C(=O)Cc2ccc(F)cc2)cn1` (some centres undefined)?
Pf Dd2 inh: -5%

What do the screens show for `O=C(NCCSc1c(-c2ccccc2)[nH]c2ccccc12)c1ccc(S(=O)(=O)N2CCOCC2)cc1`?
Pf Dd2 inh: 10µM*

What do the screens show for `COCCC(=O)N1CCCCCCNC(=O)[C@@H]2C[C@@H](c3nc(-c4cccnc4)no3)C[C@@H]21`?
Pf Dd2 inh: inactive

How did CS(=O)(=O)NC[C@H]1OC[C@@H](NCc2ccccn2)[C@@H]1O do in these assays?
Pf Dd2 inh: -14%[44.1 µM]

Results for COc1ccc(NC(=O)CSC2=Nc3ccccc3C3=NC(CCC(=O)NCc4ccc(F)cc4)C(=O)N23)cc1Cl (centres undefined) ?
Pf Dd2 inh: 11µM*

How did CC(C)N1CC(Oc2cccc(C(=O)N3CCOCC3)c2)C1 do in these assays?
Pf Dd2 inh: inactive

How did CNC(=O)c1cnn2ncccc12 do in these assays?
Pf Dd2 inh: 17%[44.1 µM]

What do the screens show for `CCNc1ccc(-c2nc(-c3ccccn3)no2)cc1[N+](=O)[O-]`?
Pf Dd2 inh: -14%

How did CC1(CNC(=O)c2ccc3ccccc3n2)CCOCC1 do in these assays?
Pf Dd2 inh: inactive

How did CN(C)[C@H]1CCCCN(C(=O)c2ccc(CSc3ccccn3)cc2)C1 do in these assays?
Pf Dd2 inh: inactive

What do the screens show for `CN1CCN(C(=O)Cc2c[nH]c3ncc(-c4cccc(O)c4)cc23)CC1`?
Pf Dd2 inh: -8%[44.1 µM]

Results for CC(=O)N1CCC(c2nn(-c3ccccc3)c(=O)[nH]2)CC1 ?
Pf Dd2 inh: -24%[44.1 µM]

How did O=C(Cc1ccccc1)N1CCC(Cc2nc(-c3cccnc3)n[nH]2)C1 (centres undefined) do in these assays?
Pf Dd2 inh: inactive

What do the screens show for `CCOc1ccc(NC(=O)c2cnn3c2NC(c2cccc(OC)c2)=CC3c2ccccc2)cc1` (centres undefined)?
Pf Dd2 inh: 1.4µM*

What do the screens show for `CC1CCCCN1Cc1c(O)ccc2c(=O)c(-c3ccc(Cl)cc3)c(C(F)(F)F)oc12` (centres undefined)?
Pf Dd2 inh: 10µM*

Results for Cc1ccc(CNC(=O)c2noc(-c3ccc4c(c3)OCO4)n2)cc1 ?
Pf Dd2 inh: inactive
